Molecules are shown by their SMILES. About 4,000 (25%) of roughly 16,000 compounds were called active. Inconclusive results (about 26%) are left out. Not all results are given here. Values without a mark were called inactive. Calls follow the shape of the dose curve; as a rule, active = well fitted curve in the direction sought with a large enough effect; inconclusive = small, poorly fitted or top-dose-only effect, or effect the other way; inactive = no such curve, though single readings can be large or run the other way.
% is scaled to controls: 0 for no effect and ±100 for the full control effect.

In this assay the target is Cytochrome P450 2C9 (Homo sapiens) (UniProt P11712). Briefly: Cytochrome panel assay with activity outcomes. The settings on record: recombinant CYP, pro-luciferin dealkylation, luminescence, p450-cyp2c9; series mostly up to 57.1 µM.
Chain of Cytochrome P450 2C9 (Homo sapiens) (P11712 whole entry, looked up): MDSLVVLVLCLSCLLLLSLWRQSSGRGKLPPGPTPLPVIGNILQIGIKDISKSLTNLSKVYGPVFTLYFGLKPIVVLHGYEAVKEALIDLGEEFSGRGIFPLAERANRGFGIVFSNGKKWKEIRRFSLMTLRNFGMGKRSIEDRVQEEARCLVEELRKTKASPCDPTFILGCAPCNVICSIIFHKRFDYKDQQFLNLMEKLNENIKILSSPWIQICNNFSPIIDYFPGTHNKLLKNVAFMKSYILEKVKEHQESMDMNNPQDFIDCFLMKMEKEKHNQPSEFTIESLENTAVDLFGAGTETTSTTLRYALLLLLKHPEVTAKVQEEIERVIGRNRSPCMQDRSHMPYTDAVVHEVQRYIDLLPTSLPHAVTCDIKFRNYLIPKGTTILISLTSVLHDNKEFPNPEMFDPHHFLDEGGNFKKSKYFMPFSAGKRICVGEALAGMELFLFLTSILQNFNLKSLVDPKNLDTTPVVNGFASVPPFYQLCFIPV
In the case of `CC(C)Oc1ccc(CSC(=N)N)cc1`, the AC50 result is “inactive”.

Turning to `Cc1ccc(-n2nnnc2C(=Cc2ccc(N(C)C)cc2)c2nnnn2-c2ccc(C)cc2)cc1`, the concentration at half-maximal activity (AC50) is 3.55 µM (active).

With `CC(=O)OC[C@H]1O[C@@H](O/N=C(\C)CCN2CCCCc3nc(C)c(C)cc32)[C@H](OC(C)=O)[C@@H](OC(C)=O)[C@H]1OC(C)=O`, the activity, negative = inhibition is 23.5% [at 11.4 µM].

As for `O=C1Nc2ccccc2C(O)(C(=O)NCc2ccc3c(c2)OCO3)N1c1ccc(Cl)c(Cl)c1` (stereo unspecified), the AC50 result was “inactive”.

Turning to `c1cncc(-c2nc(N3CCNCC3)c3ccccc3n2)c1`, the activity, negative = inhibition was -1.35% [at 2.29 µM].

As to `C[N+](C)(C)CCCCCNCC12CC3CC(CC(C3)C1)C2`, the AC50 result is “inactive”.

Turning to `O=C(O)[C@@H]1Cc2c([nH]c3ccccc23)[C@@H](CCCCO)N1`, the activity, negative = inhibition was -6.46% [at 11.4 µM].

Regarding `CCOC(=O)CSc1nnc(CSc2nc3sc4c(c3c(=O)[nH]2)CCCC4)n1-c1ccccc1`, the concentration at half-maximal activity (AC50) is 5.01 µM (active).

Consider `O=S(=O)(c1ccccc1)c1cnc(-c2cccnc2)nc1-c1ccc(Cl)cc1Cl`, for which the concentration at half-maximal activity (AC50) was 10 µM (active).

As for `CN(C)CCCc1c2ccccc2nc2ccc(Cl)cc12`, the activity, negative = inhibition was 11.6% [at 11.4 µM].

On to `Cc1cnc(CNc2ncncc2-c2ccccc2C(F)(F)F)cn1`, for which the activity, negative = inhibition is 1.53% [at 2.29 µM].

As to `COC(=O)C/C=C\[C@@H](C)[C@@H](/C=N\O[C@@H](C)c1cn([C@H](CO)Cc2ccccc2)nn1)NS(=O)(=O)c1ccc(C)cc1`, the activity, negative = inhibition is -29.2% [at 11.4 µM].

As to `COc1ccccc1CNc1ccnc(-c2ccc(C(=O)N(C)C)cc2)n1`, the activity, negative = inhibition is -10.3% [at 2.29 µM].

As to `O=C(O)Cc1c(O)ccc2ccccc12`, the activity, negative = inhibition was -24.2% [at 11.4 µM].

For the compound `C=CCSc1nnc2c(n1)OC(c1c(C)[nH]n(-c3ccccc3)c1=O)Nc1ccccc1-2` (stereo unspecified), the AC50 is 0.447 µM (active).

Consider `Cc1c(Cl)cnc(NC(=O)COC(=O)CCS(=O)(=O)c2ccccc2)c1Cl`, for which the AC50 result is “inactive”.

As for `CO/N=C/c1ccc(N2CCN(C(=O)c3ccc(Cl)cc3Cl)CC2)c([N+](=O)[O-])c1`, the AC50 is 7.94 µM (active).

As for `CO[C@@H]1COC(=O)CCC[C@@H](C)[C@H](OC)COC(=O)[C@H](Cc2ccccc2)NC(=O)C/C=C\[C@H]1C`, the activity, negative = inhibition was -2.4% [at 11.4 µM].

For `O=C(c1cnccn1)N1CCC[C@@]2(CCN(c3ncccn3)C2)C1`, the AC50 entry is “inactive”.

Take `N[C@@H](Cc1cccc([N+](=O)[O-])c1)C(=O)O`: the activity, negative = inhibition is 16.8% [at 11.4 µM].

For the compound `Cc1cccc(N2CCN(c3ccc(NC(=O)/C=C(/C(=O)O)c4ccccc4)cc3)CC2)c1`, the AC50 result was “inactive”.

As for `COCC(=O)N1CCN(c2ccc([N+](=O)[O-])cc2)CC1`, the AC50 entry is “inactive”.

Consider `COc1ccc(N2CCN(C(=S)Nc3cc(C)cc(C)c3)CC2)cc1`, for which the AC50 result is “inactive”.

Consider `CN(N=O)C(=O)N[C@H]1[C@@H](O)[C@H](O)[C@H](CO)O[C@@H]1O`, for which the AC50 entry is “inactive”.

For `O=C(NCc1cc(F)cc2c1OCCO2)[C@H]1C[C@@H]1[C@H](NP(=O)(c1ccccc1)c1ccccc1)c1ccccc1`, the AC50 is 12.6 µM (active).

Consider `O=c1[nH]c2cc(Cl)ccc2c(O)c1-c1ccc(Oc2ccccc2)cc1`, for which the half-maximal activity concentration (AC50) is 12.6 µM (active).

Turning to `CCCCN(CCCC)CCCOC(=O)c1ccc(N)cc1`, the activity, negative = inhibition is -9.19% [at 25.6 µM].

As for `COC(=O)[C@@]1(Cc2ccc(F)cc2)[C@H]2c3cc(C(=O)N4CCCC4)n(Cc4ccc(C)o4)c3C[C@H]2CN1C(=O)c1ccccc1`, the concentration at half-maximal activity (AC50) was 3.98 µM (active).

With `O=C(O)[C@@H]1[C@@H]2C[C@@H]3[C@@H](OC(=O)[C@@H]31)[C@H]2Br`, the activity, negative = inhibition is -8.47% [at 11.4 µM].

`O=C(CC1C(=O)N(c2ccc(Cl)cc2)C(=S)N1CCc1ccncc1)Nc1ccc(F)cc1` (stereo unspecified): the concentration at half-maximal activity (AC50) is 0.0631 µM (active).

On to `COc1ccc(C(NC(=O)c2ccc(-c3ccccc3)cc2)c2ccccc2)cc1` (stereo unspecified), for which the AC50 entry was “inactive”.

In the case of `COCCn1c(=O)c(-c2ccc(Cl)cc2)nc2cnc(N3CCOCC3)nc21`, the AC50 entry is “inactive”.

`O=c1c(-c2ccc(F)cc2)nc2cncnc2n1-c1ccccc1`: the AC50 result was “inactive”.

Turning to `CCc1c2c(nc3ccc(OC)cc13)COC2`, the AC50 result was “inactive”.

Regarding `Cn1c(C(F)(F)F)nc2c(=O)oc3ccccc3c21`, the AC50 result is “inactive”.

Consider `Cc1cc(C)n2nc(-c3sccc3-n3cccc3)cc2n1`, for which the AC50 entry is “inactive”.

Take `Cc1cc(C(C)(C)C)c(O)c(C)c1CC1=NCCN1`: the AC50 entry is “inactive”.

Regarding `COc1cccc(-c2cc(NCc3cnc(C)cn3)ncn2)c1`, the activity, negative = inhibition was 6.07% [at 2.29 µM].

Take `CCOC(=O)N/N=C\c1ccc([N+](=O)[O-])o1`: the AC50 result was “inactive”.

For the compound `CN(C)C(=O)Oc1cccc([N+](C)(C)C)c1`, the AC50 entry is “inactive”.

With `OC(Cc1nc2ccccc2[nH]1)c1ccccc1Cl` (stereo unspecified), the concentration at half-maximal activity (AC50) is 14.1 µM (active).

On to `CCOc1cc2[nH]c(=O)n(CCCC(=O)NCc3ccc(OC)cc3)c(=O)c2cc1OCC`, for which the AC50 is 4.47 µM (active).

Turning to `CC[C@H]1CN(C)[C@H]2Cc3c([nH]c4ccccc34)C(=O)C[C@H]1[C@H]2C(=O)OC`, the activity, negative = inhibition was -5.96% [at 11.4 µM].

Regarding `Cc1nnsc1SC(C)C(=O)O` (stereo unspecified), the AC50 entry is “inactive”.

On to `Cn1ncc2c(Nc3cccc(C(=O)O)c3)ncnc21`, for which the AC50 result was “inactive”.

With `Cc1[nH]c2c(C)ccc(C)c2c1CC(=O)O`, the activity, negative = inhibition is -16.5% [at 11.4 µM].

In the case of `Cc1cc(C2C(C#N)=C(N)OC3=C2C(=O)CC(C)(C)C3)c(C)s1` (stereo unspecified), the AC50 was 7.08 µM (active).

As for `CC(C)CN1CCCC2(CCN(C(=O)c3cnccn3)CC2)C1`, the AC50 entry was “inactive”.

On to `N[C@@H](Cc1ccnnc1)C(=O)O`, for which the activity, negative = inhibition was -15.4% [at 11.4 µM].

Turning to `Nc1ccc(N(c2ccccc2)c2ccc(N)cc2)cc1`, the AC50 is 7.08 µM (active).

On to `COc1ccc2[nH]cc(CCNc3ncncc3-c3ccccc3Cl)c2c1`, for which the concentration at half-maximal activity (AC50) is 0.2 µM (active).

As for `S=C(Nc1ccc2c(c1)Cc1ccccc1-2)Nc1ccc2c(c1)Cc1ccccc1-2`, the activity, negative = inhibition is 1.69% [at 11.4 µM].

On to `COc1ccc(/C=N\NC(=O)O)cc1`, for which the activity, negative = inhibition was -7.71% [at 11.4 µM].

Regarding `COc1ccc2c(OC)c3ccoc3nc2c1OC`, the activity, negative = inhibition is 19.1% [at 25.6 µM].

Turning to `CN(C)C(=O)c1ccc(-c2ccc3ncnc(NCc4ccccc4)c3c2)cc1`, the activity, negative = inhibition was 13.4% [at 2.29 µM].

For the compound `O=C(Nc1ccc(Nc2ccc3c(c2)C(=O)c2ccccc2C3=O)c2c1C(=O)c1ccccc1C2=O)c1ccccc1`, the activity, negative = inhibition was -2.6% [at 11.4 µM].

With `COc1ccc(CCN(C(=O)C(F)(F)F)C(C(=O)NC2CCCC2)c2cccs2)cc1` (stereo unspecified), the AC50 is 3.16 µM (active).

As for `Cc1nc2c(C#N)c(C)[nH]n2c(=O)c1Cc1ccccc1`, the AC50 was 7.08 µM (active).

On to `C=CCNc1nc(-c2ccc(Cl)cc2)cs1`, for which the AC50 was 22.4 µM (active).

Regarding `CCN1CCN(CC(=O)N2c3ccccc3CC2C)CC1` (stereo unspecified), the AC50 result is “inactive”.

For `CCOC(=O)c1nnn(-c2nonc2N)c1-c1ccc(C)cc1`, the AC50 is 11.2 µM (active).

As for `Cc1cc(C)c2nc(-c3ccccn3)cc(C(=O)Nc3ccc(S(=O)(=O)Nc4cc(C)on4)cc3)c2c1`, the AC50 is 7.08 µM (active).

As to `CCN(CC)CCOC(=O)c1c(C)n(C)c2ccc(OC)cc12`, the AC50 entry was “inactive”.

As to `Cc1cc(Nc2ccccc2)nc(N)n1`, the AC50 entry is “inactive”.

`CC(C)(C)NC[C@H](O)COc1cccc2c1CCC(=O)N2`: the activity, negative = inhibition is 8.94% [at 25.6 µM].

As to `O=S(=O)(NCc1cc(-c2ccccc2)no1)c1ccc(Cl)cc1`, the AC50 result is “inactive”.

Consider `CCC1(C)CC(CCNS(=O)(=O)c2ccc(C)cc2)(c2ccc(C)cc2)CCO1` (stereo unspecified), for which the half-maximal activity concentration (AC50) is 5.62 µM (active).

As to `N#CCCn1c(=O)c(CCc2ccccc2)nc2cnc(Nc3ccccc3)nc21`, the AC50 entry was “inactive”.

As to `O=c1c2ccccc2nc2n1C(CSCc1cccc(C(F)(F)F)c1)CS2` (stereo unspecified), the AC50 is 2 µM (active).

Consider `CN(C)c1ncc2nc(-c3cccs3)c(=O)n(CCc3ccccc3)c2n1`, for which the AC50 entry was “inactive”.

Turning to `O=C(Nc1cccc(F)c1)N1CCC2(CC1)CCN(C(=O)c1csnn1)CC2`, the AC50 result is “inactive”.

As to `COc1cccc(C2C3(C#N)C(N)=NC(OC)(OC)C23C#N)c1` (stereo unspecified), the AC50 entry was “inactive”.

Consider `O=C(NCCN1CCN(Cc2ccccc2)CC1)C1c2ccccc2C(=O)N2CCc3ccccc3C12` (stereo unspecified), for which the AC50 result was “inactive”.

As for `CCCOc1ccccc1C1CC(=O)NC(C)=C1C(=O)OCC(C)C` (stereo unspecified), the AC50 was 1.12 µM (active).

With `COc1ccc(-n2ccnc2SCC(=O)Nc2ccc(OC)cc2OC)cc1`, the AC50 is 4.47 µM (active).

Consider `O=C(c1cnc(-c2ccccc2)s1)c1ccc(Cl)cc1Cl`, for which the concentration at half-maximal activity (AC50) was 20 µM (active).

As to `C/C(=N\NC(=S)Nc1ccc(F)cc1)C1CC1`, the AC50 result is “inactive”.

Consider `CO[C@@H]1COC(=O)C/C=C\[C@@H](C)COC(=O)[C@H](COCc2ccccc2)NC(=O)C/C=C\[C@H]1C`, for which the activity, negative = inhibition is -9.13% [at 11.4 µM].

As for `COc1ccc(-c2cc(C3CCN(c4cc(Cl)nc(N)n4)CC3)[nH]n2)cc1`, the half-maximal activity concentration (AC50) is 14.1 µM (active).

Turning to `O=C(NNC(=S)NC(=O)c1cccnc1)c1ccccc1`, the AC50 was 5.62 µM (active).

With `CCCc1cc(=O)[nH]c(=S)[nH]1`, the AC50 result is “inactive”.

In the case of `CCc1nnc(NC(=O)CCC(=O)N2CCN(c3ccccn3)CC2)s1`, the AC50 entry is “inactive”.

For the compound `O=C(CCCCn1c(=O)c2ccccc2n(CC(=O)NC2CCCC2)c1=O)NC1CCCC1`, the AC50 is 10 µM (active).

Regarding `Cc1cc(NC(=O)CCCC(=O)OCC(F)(F)C(F)F)cc(C)c1C(=O)O`, the AC50 result was “inactive”.

`Cc1noc(C)c1-c1nccc(NCc2cccnc2)n1`: the activity, negative = inhibition is 3.9% [at 2.29 µM].

Regarding `Cc1ccc(Cl)cc1-n1c(=O)cc(N2CC(C)OC(C)C2)[nH]c1=O` (stereo unspecified), the AC50 result was “inactive”.

For the compound `CCOc1cccc(CNCCNC(=O)c2nonc2N)c1`, the AC50 entry is “inactive”.

As to `COc1ncc2ncc(=O)n(CCC#N)c2n1`, the AC50 result was “inactive”.

Regarding `CC(C)(C)c1onc(OCP(=O)(O)O)c1C[C@@H](N)C(=O)O`, the AC50 result was “inactive”.

In the case of `C=CCn1c(Cc2c[nH]c3ccccc23)nnc1SCC(=O)NCc1ccccc1`, the AC50 is 14.1 µM (active).

Regarding `OCCN1CCN(C(=S)c2ccc(Br)cc2)CC1`, the AC50 result is “inactive”.

The values above are taken from PubChem BioAssay AID1851 (National Center for Advancing Translational Sciences (NCATS), 2009).
